# A number with no mark means an inactive call.
# Test system: Vero E6 infected with SARS-CoV-2
# Assay: inhibition of SARS-CoV-2 cytopathic effect; higher = more antiviral protection, active = above 15
# Conditions: 10000 nM; 48 h
row,Compound,inhibition of SARS-CoV-2 cytopathic effect
1,COc1cc(C(=S)N2CCOCC2)ccc1O [vanitiolide],-0.14%
2,Cc1cc(-c2nc(-c3ccc(OC(F)(F)F)cc3)no2)nn1Cc1ccnc(N2CCN(C3CC3)CC2)c1,-8.83%
3,FC(F)(F)C(F)(F)C(F)(F)C(F)(F)C(F)(F)C(F)(F)C(F)(F)C(F)(F)Br [perflubron],0.45%
4,C1CCC(C(CC2CCCCN2)C2CCCCC2)CC1 (stereo not given) [perhexiline],48.5% (active)
5,COc1ccc(-c2cc(C(F)F)nn2-c2ccc(S(N)(=O)=O)cc2)cc1F [deracoxib],2.18%
6,CN(C)CC[C@@]1(c2ccc(Cl)cc2)Cc2ccccc2C(=O)O1 (racemic),-3.54%
7,O=C1NC(O)CCN1[C@@H]1O[C@H](CO)[C@@H](O)[C@H]1O (stereo not given in full) [tetrahydrouridine],-0.83%
8,O=C1C[C@@H]2OCC=C3CN4CC[C@]56c7ccccc7N1[C@H]5[C@H]2[C@H]3C[C@H]46 [strychnine],1.26%
9,CCCCCS(=O)(=O)CCCCCCCCCCn1c(-c2ccc(O)cc2)c(C)c2cc(O)ccc21,-5.93%
10,CCCCCCCCCCCC(=O)O [lauric-acid],-1.99%
11,C[C@H]1O[C@@H](Oc2c(-c3cc(O)c(O)c(O)c3)oc3cc(O)cc(O)c3c2=O)[C@@H](O)[C@@H](O)[C@@H]1O [myricitrin],-1.34%
12,CC1=CC(=C(c2ccc(N)cc2)c2ccc(N)cc2)C=CC1=N [basic-fuchsin],-17.1%
13,C[C@@H](N)[C@H]1CC[C@H](C(=O)Nc2ccncc2)CC1,-3.54%
14,CC(CCc1ccc(O)cc1)NCC(O)c1ccc(O)cc1 (stereo not given) [ractopamine],1.53%
15,"Cc1ccc(C)c([C@H](O)CNC(C)C)c1 [benzenemethanol,-2,5-dimethyl-[[(1-methylethyl)amino]methyl]]",1.34%
16,CC(C)c1cc(-c2ccc(F)c3ccccc23)nc(N)n1,-2.34%
17,Clc1cccc(-n2nnnc2NCc2ccccc2Oc2ccccn2)c1Cl,1.67%
18,CC(=O)Oc1ccc(C(c2ccc(OC(C)=O)cc2)c2ccccn2)cc1 [bisacodyl],2.49%
19,Clc1ccc(CO/N=C(\Cn2ccnc2)c2ccc(Cl)cc2Cl)c(Cl)c1 [oxiconazole],-1.24%
20,O=C1C=C2C=C[C@@H]3C[C@@]2(O1)[C@H]1CCCCN31 [securinine],18.4% (active)

row,Compound,inhibition of SARS-CoV-2 cytopathic effect
1,CC[C@H](C)n1cc(C)c2c(C(=O)NCc3c(C)cc(C)[nH]c3=O)cc(-c3ccc(N4CCNCC4)nc3)cc21,-4.63%
2,c1ccc2c(c1)CCCc1cc(NCCN3CCOCC3)nnc1-2,0.84%
3,CNC1CC(N)C(O)C(OC2OC(CO)C(O)C3OC4(OC(C(N)CO)C(O)C(O)C4O)OC23)C1O (stereo not given) [Hygromycin B],1.46%
4,Oc1cc(O)cc(/C=C/c2ccc(O)c(O)c2)c1 [piceatannol],2.32%
5,CC(C)(O)c1ccn2c(-c3ccc(F)c(-c4ccc(F)cc4C#N)c3)cnc2c1F,-2.58%
6,CCN(CC)CCOC(=O)C(c1ccccc1)C1CCCCC1 (stereo not given) [drofenine],1.22%
7,C[C@](O)(COc1ccc(C#N)cc1)C(=O)Nc1ccc(C#N)c(C(F)(F)F)c1 [ostarine],1.37%
8,CCCN1C[C@H](CSC)C[C@@H]2c3cccc4[nH]cc(c34)C[C@H]21 [pergolide],-1.92%
9,Nc1ccc2ncnc(NCCc3ccc(Oc4ccccc4)cc3)c2c1,-4.62%
10,CC(C)Oc1ccc(Cc2ccc(NC3=NCCN3)cc2)cc1,-0.97%
11,CC[C@@H](C(N)=O)N1CCCC1=O [levetiracetam],-0.05%
12,CCCCn1c(-c2ccccc2)nc(-c2ccccc2)c1CN(Cc1ccc2c(c1)OCO2)Cc1ccc2c(c1)OCO2,5.96%
13,CN1C(=O)/C(=C2/C(=O)Nc3ccccc32)c2ccccc21 [meisoindigo],18.2% (active)
14,CC(C)Nc1cc(-c2c[nH]c(C(=O)N[C@H](CO)c3cccc(Cl)c3)c2)c(Cl)cn1,-6.01%
15,O=C1NC(c2ccccc2)(c2ccccc2)C(=O)N1COP(=O)(O)O [fosphenytoin],-0.44%
16,CCCS(=O)(=O)Nc1ccc(F)c(C(=O)c2c[nH]c3ncc(Cl)cc23)c1F,1.71%
17,CC(C)C[C@@H](NC(=O)[C@H](Cc1ccccc1)NC(=O)CNC(=O)[C@@H](C)NC(=O)[C@@H](N)Cc1ccc(O)cc1)C(=O)O,0%
18,[I-].[K+] [potassium-iodide],-1.54%
19,CC(C)Cc1ccc([C@@H](C)C(=O)NS(C)(=O)=O)cc1 [reparixin],4.19%
20,O=[N+]([O-])O[C@@H]1CO[C@H]2[C@@H]1OC[C@@H]2O [isosorbide-mononitrate],1.45%

# — the supplement of paper PMC13380429
